Laboratory results reported in PubChem BioAssay AID492963 (The Scripps Research Institute Molecular Screening Center, 2010).
In all, about 1,100 compounds went through this assay and about 420 (38%) were called active. Rule as the data show it: active = inhibition above about 29%; inactive = the rest. These entries were drawn from the full list.

The molecules below were run against Orexin/Hypocretin receptor type 1 (Homo sapiens) (UniProt O43613) (assay: HCRTR1 blockers, calcium flux retest – fluorescence, CHO/OX1R cells, Fluo-8 calcium, orexin A, confirmation (AID 492963;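 also: 0% = agonist challenge alone and 100% = reference antagonist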)). Conditions: orexin A calcium Fluo-8 fluorescence, at 5 µM, hits give high values.
Chain of Orexin/Hypocretin receptor type 1 (Homo sapiens) (O43613 whole entry, looked up): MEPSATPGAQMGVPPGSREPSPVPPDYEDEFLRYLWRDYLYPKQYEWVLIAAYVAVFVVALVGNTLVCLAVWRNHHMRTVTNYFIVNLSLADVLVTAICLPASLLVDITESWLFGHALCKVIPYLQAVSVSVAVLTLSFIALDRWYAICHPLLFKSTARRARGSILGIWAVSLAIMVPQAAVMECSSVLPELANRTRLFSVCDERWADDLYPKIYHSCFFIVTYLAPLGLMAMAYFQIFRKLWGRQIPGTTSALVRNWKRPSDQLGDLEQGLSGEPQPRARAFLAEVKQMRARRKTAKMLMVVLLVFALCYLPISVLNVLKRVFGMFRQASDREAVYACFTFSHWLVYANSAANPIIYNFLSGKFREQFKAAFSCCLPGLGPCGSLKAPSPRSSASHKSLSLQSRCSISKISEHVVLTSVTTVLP

Row | SMILES | inhibition
1 | COc1cc2ccccc2cc1C(=O)Nc1ccc(N2CCOCC2)cc1 | -1.28% (inactive)
2 | CCCN(CC(=O)Nc1ccccc1OC)C(=O)CCC(=O)c1ccc(F)cc1 | 1.45% (inactive)
3 | CCOc1ccc(CCNC(=O)C(CC)n2nc(C)n3c(cc4sccc43)c2=O)cc1OCC (stereo not given) | 25.3% (inactive)
4 | COc1ccc(/C=C/C(=O)c2ccc(NS(=O)(=O)c3ccc(C)cc3)cc2)cc1O | 42.2% (active)
5 | Cc1cccc(NC(=O)Nc2cccc(Oc3c(F)c(F)c(F)c(F)c3F)c2)c1 | 12.1% (inactive)
6 | COc1cc(CN2CC(C)CC(C)C2)cc([N+](=O)[O-])c1O (stereo not given) | -4.4% (inactive)
7 | Nc1nc(COC(=O)CCC(=O)c2ccc(Cl)cc2)nc(Nc2ccccc2)n1 | 19.1% (inactive)
8 | CC1CCCN(CC(O)COCc2ccccc2)C1 (stereo not given) | 5.05% (inactive)
9 | O=C1c2ccccc2S(=O)(=O)N1CC(O)Cn1c2ccccc2c2ccccc21 (stereo not given) | 29.4% (active)
10 | Cc1cc(C(=O)NC2CCCc3c2cnn3-c2cccc(C)c2C)c(C)o1 (stereo not given) | 27.6% (inactive)
11 | CCCCC(=O)NNC(=S)NC(=O)C(c1ccccc1)c1ccccc1 | 58.6% (active)
12 | O=C1C=C(c2ccc(Cl)cc2)C(=O)N1Nc1ccccc1 | 57% (active)
13 | CCCc1nc2c(c(=O)c3ccccc3n2C)c(=O)n1C1CCCCCC1 | 9.14% (inactive)
14 | O=C(NC(Cc1c[nH]c2ccccc12)C(=O)N/N=C/c1ccc(Br)cc1)c1cccs1 (stereo not given) | 55.8% (active)
15 | O=C(Nc1cccc2cccnc12)c1cccc(N2C(=O)CCC2=O)c1 | 33.2% (active)
16 | S=c1[nH]nc(-c2cc(-c3ccccc3)n[nH]2)n1/N=C/c1c2ccccc2cc2ccccc12 | 38.1% (active)
17 | Cc1ccc(NC(=O)COc2ccc(-n3ccnc3)cc2)cc1Cl | 22.1% (inactive)
18 | O=C(CCCN1CCc2[nH]c3ccc(F)cc3c2C1)c1ccc(F)cc1 | 26.4% (inactive)
19 | O=C(N/N=C/c1c(Cl)[nH]c2ccccc12)c1sc2ccccc2c1Cl | 79% (active)
20 | O=C(Nc1cccc(NC(=O)N2CCN(c3ccccc3)CC2)c1)N1CCN(c2ccccc2)CC1 | 37.3% (active)
21 | c1coc(CNc2ncnc3ccccc23)c1 | 24.7% (inactive)
22 | COc1cccc(/C=N/Nc2cc(C)nc(-c3ccccc3O)n2)c1O | 69.7% (active)

Row | SMILES | inhibition
23 | C/C(N)=C(/C#N)C(=O)COC(=O)c1cc(-c2ccc(C)cc2)nc2ccccc12 | -4.02% (inactive)
24 | N#C/C(=C1\CCCN1)c1nc(-c2ccccc2)cs1 | 40% (active)
25 | CCOC(=O)c1c(-c2ccc(C)cc2C)csc1NC(=O)CSc1nnnn1C | -17.1% (inactive)
26 | N#Cc1nc(-c2cccc3ccccc23)oc1N | 40.6% (active)
27 | CCC(=O)N(C)C(c1ccccc1Cl)c1nnnn1-c1c(C)cccc1C (stereo not given) | 21.7% (inactive)
28 | O=C(N/N=C/c1sc(N2CCCCC2)nc1-c1cccs1)c1cccnc1 | 48.1% (active)
29 | CCOC(=O)c1cccc(NC(=O)CN(c2ccc(C)cc2)S(=O)(=O)c2c(C)noc2C)c1 | 5.21% (inactive)
30 | COC(=O)c1sccc1NC(=O)CSc1ccccc1NS(=O)(=O)c1cc(Cl)ccc1Cl | 21.5% (inactive)
31 | CCn1c(SCC(=O)c2ccc3ccccc3c2)nnc1-c1cccs1 | 29.5% (active)
32 | CN(c1ccccc1)S(=O)(=O)c1cccc(NC(=O)Cc2ccc(Cl)cc2)c1 | 26% (inactive)
33 | O=C(Cn1[nH]c(=O)c2ccccc2c1=O)Nc1cccc(-c2nnc3n2CCCCC3)c1 | 24.9% (inactive)
34 | COc1ccc2[nH]cc(/C=C(/C#N)S(=O)(=O)c3ccccc3)c2c1 | 8.34% (inactive)
35 | Cc1cccc(NS(=O)(=O)c2cccc(C(=O)NNC(=O)c3ccccc3O)c2)c1 | 14.2% (inactive)
36 | Cn1c(N)c(C(=O)COC(=O)c2ccc3ccccc3c2)c(=O)n(C)c1=O | 30.5% (active)
37 | CCOc1ccc(/C=C/C(=O)OCC(=O)c2ccccc2OC)cc1OC | 36.1% (active)
38 | Cc1ccc2c(C)c(C(=O)N(C)CCC3CCCCO3)oc2c1C (stereo not given) | -17.4% (inactive)
39 | COCc1c(C(=O)OCC(=O)Nc2ccc(OC(F)F)cc2)oc2ccccc12 | 26.3% (inactive)
40 | CC(Oc1ccc2ccccc2c1)C(=O)NNC(=S)NC(=O)c1ccco1 (stereo not given) | 5.25% (inactive)
41 | CCOc1cc(/C=C(\C#N)c2nc(-c3cccs3)c(NC(C)=O)s2)ccc1O | 18% (inactive)
42 | N#C/C(=C/c1ccc(N2CCCCC2)o1)C(=O)NCCc1c[nH]c2ccccc12 | 48.7% (active)
43 | N#CC(=C1SC=CS1)c1nc(-c2ccccc2)cs1 | 87.3% (active)
44 | CC1(C)C2CC=C(/C=N/NC(=O)C3CC3)C1C2 (stereo not given) | -24.5% (inactive)

Row | SMILES | inhibition
45 | Cc1cc(-c2ccc(C)c(S(=O)(=O)NC(C)Cc3ccco3)c2)on1 (stereo not given) | 0.43% (inactive)
46 | S=C(NCc1ccc(Cl)cc1)NC12CC3CC(CC(C3)C1)C2 | 10.8% (inactive)
47 | CC(=O)Nc1cccc(OCC(=O)/C=C2\N(C)c3ccccc3C2(C)C)c1 | 15.6% (inactive)
48 | Cc1cc(C)cc(NC(=O)C2CCCN2S(=O)(=O)c2cccc3cccnc23)c1 (stereo not given) | 62.9% (active)
49 | COc1ccccc1CNC(=O)C1CCCN(S(=O)(=O)c2cccc3cccnc23)C1 (stereo not given) | -1.33% (inactive)
50 | COc1cccc(C(=O)NC(=O)Nc2nc(C)cc(C(F)(F)F)n2)c1 | 35% (active)
51 | O=C(OC1CCOC1=O)c1ccc(-c2nc3ccccc3s2)s1 (stereo not given) | 43.4% (active)
52 | NC(=O)C1=C[C@@H](c2ccc3c(c2)OCO3)C[C@@H](OCCCCO)O1 | 1.6% (inactive)
53 | N/C(=N\OC(=O)Nc1ccc(Cl)c(Cl)c1)c1ncc(C(F)(F)F)cc1Cl | 29% (active)
54 | C=CCn1c(SCC(=O)Nc2nc3ccccc3s2)nnc1-c1ccccc1O | 48% (active)
55 | CCCCCCCC(=O)NC(Nc1ccccc1OC)C(Cl)(Cl)Cl (stereo not given) | -23.5% (inactive)
56 | Cc1ccc(S(=O)(=O)N2CCN(c3ncnc4ccccc34)CC2)cc1 | 15% (inactive)
57 | CCc1ccccc1OCC(=O)Nc1ccc(C)c(S(=O)(=O)N2CCCCCC2)c1 | 5.4% (inactive)
58 | Cc1ccccc1S(=O)(=O)N1[C@@H](c2cccc(Cl)c2)C(C(=O)O)=CC[C@H]1c1ccc(Cl)cc1 | 43.3% (active)
59 | CCOC(=O)N1CCN(c2cc(C)c([N+](=O)[O-])cc2F)CC1 | 17.3% (inactive)
60 | Cc1cc(N2CCCC2=O)cc(C)c1S(N)(=O)=O | 1.01% (inactive)
61 | COc1ccc2sc(-c3ccc(N(C)C)cc3)c(C#CCO)c2c1 | 25.9% (inactive)
62 | CC(C)(C)NC(=O)CN(C(=O)c1csnn1)c1ccccc1-c1ccccc1 | 18.8% (inactive)
63 | COc1ccc(N2CC(C(=O)NCCN3C(=O)S/C(=C\c4cccnc4)C3=O)CC2=O)c(OC)c1 (stereo not given) | 26.6% (inactive)
64 | COc1cccc(/C=N/NC(=O)c2[nH]nc3c2CCc2ccccc2-3)c1O | 20.3% (inactive)
65 | CCOC(=O)N1CCN(C(=O)c2ccc(S(=O)(=O)Nc3cccc(C(F)(F)F)c3)cc2)CC1 | 15.2% (inactive)
